# Test results taken from the supplement of paper PMC6135742.
# Structures can show the parent of a compound that is named as a salt. ± gives the standard deviation of the averaged measurements. The full ranking holds about 2,600 compounds; the median of “total cell number (DAPI+ nuclei) relative to DMSO vehicle control” is about -1.4, and the lowest 2% start at about -23. This excerpt belongs to a sample that is enriched for the lowest values.
# Test system: jimpy (Plp1 jimpy) mouse iPSC-derived oligodendrocyte progenitor cells
# Test: total cell number (DAPI+ nuclei) relative to DMSO vehicle control (SDs above negative control mean); higher = more surviving cells
# Conditions: 10 µM; 3 days
# Method: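 Primary phenotypic screen of >3,000 bioactive compounds (Selleck L1700 and Sigma LO1280 libraries) at a single dose of 10 µM. Compounds were added to jimpy (Plp1 mutant) mouse iPSC-derived OPCs at the start of thyroid hormone-induced oligodendrocyte differentiation, one well per compound in 384-well plates. After 3 days cells were stained for MBP, Sox10 and DAPI and imaged with an Operetta system. MBP+ oligodendrocyte number and total cell number were expressed as the number of SDs above the mean of the DMSO negative control on the same plate (n=16 control wells per plate). Hits were defined as >=4 SD for oligodendrocytes and >=2 SD for total cells.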
row,Compound,total cell number
1,CCN(c1cc(-c2ccc(CN3CCOCC3)cc2)cc(C(=O)NCc2c(C)cc(C)[nH]c2=O)c1C)C1CCOCC1,2.45
2,CCNC(=O)c1noc(-c2cc(C(C)C)c(O)cc2O)c1-c1ccc(CN2CCOCC2)cc1,-26.3
3,Cc1cc(C)c(CNC(=O)c2cc(-c3ccc(CN4CCOCC4)cc3)cc3c2cnn3C2CCCC2)c(=O)[nH]1,7.3
4,CN[C@@H](C)C(=O)N[C@H](C(=O)N1CCC[C@H]1C(=O)Nc1snnc1-c1ccccc1)C1CCCCC1,-4.08
5,O=S(=O)(O)Oc1ccc(C(c2ccc(OS(=O)(=O)O)cc2)c2ccccn2)cc1 [Sodium Picosulfate],0.486
6,O=C(O)C(=O)O.[NH-][C@@H]1CCCC[C@H]1[NH-].[Pt+2] [Oxaliplatin],-23.4
7,COc1ccc2c(Oc3ccc(NC(=O)c4c(C)n(CC(C)(C)O)n(-c5ccccc5)c4=O)nc3)ccnc2c1,-3.37
8,CCOC(=O)CC(=O)N1CCSC1COc1ccccc1OC (stereo not drawn) [Moguisteine],-1.39
9,NC1(c2ccc(-c3nc4ccn5c(=O)[nH]nc5c4cc3-c3ccccc3)cc2)CCC1,-25.6
10,CC1=C(C(=O)O)N2C(=O)[C@@H](NC(=O)[C@H](N)C3=CCC=CC3)[C@H]2SC1 [Cephradine],-1.61
11,CN(C)CCC(c1ccc(Cl)cc1)c1ccccn1 (racemic) [(±)-Chlorpheniramine maleate],-2.22
12,CCOc1cc(C(=O)Nc2ccc(Cl)c(-c3nc4ccccc4[nH]3)c2)cc(OCC)c1OCC,-2.15
13,COc1cc2ncnc(Nc3ccc(Cl)cc3F)c2cc1OC,-8.14
14,COc1cc2nccc(Oc3ccc(NC(=O)C4(C(=O)Nc5ccc(F)cc5)CC4)cc3)c2cc1OC,-20
15,CN(C)C/C=C/C(=O)Nc1cc2c(Nc3ccc(F)c(Cl)c3)ncnc2cc1O[C@H]1CCOC1 [Afatinib (BIBW2992)],-25.6
16,COc1cc2ncnc(Nc3ccc(F)c(Cl)c3)c2cc1OCCCN1CCOCC1 [Gefitinib (ZD1839)],-20.6
17,COc1cc(C(C)=O)ccc1OCCCN1CCC(c2noc3cc(F)ccc23)CC1 [Iloperidone],-2.6
18,C=CC(=O)Nc1ccc2ncnc(Nc3ccc(OCc4cccc(F)c4)c(Cl)c3)c2c1,-12.9
19,COc1cc2c(Oc3ccc(NC(=O)C4(C(=O)Nc5ccc(F)cc5)CC4)cc3F)ccnc2cc1OCCCN1CCOCC1,-27
20,COc1cc2ncnc(Nc3ccc(F)c(Cl)c3)c2cc1NC(=O)/C=C/CN1CCCCC1,-11.6
21,CCOc1cc2ncc(C#N)c(Nc3ccc(OCc4ccccn4)c(Cl)c3)c2cc1NC(=O)/C=C/CN(C)C [Neratinib (HKI-272)],-12.8
22,C=CC(=O)Nc1cc2c(Nc3ccc(F)c(Cl)c3)ncnc2cc1OCCCN1CCOCC1 [Canertinib (CI-1033)],-24.4
23,CCOc1cc2ncc(C#N)c(Nc3ccc(F)c(Cl)c3)c2cc1NC(=O)/C=C/CN(C)C [Pelitinib (EKB-569)],-27.4
24,Cc1c(C(=O)N2CCOc3ccc(-c4ccc(N)nc4)cc3C2)ccc(S(C)(=O)=O)c1F,-3.21
25,NOCC(=O)O [O-(Carboxymethyl)hydroxylamine hemihydrochloride],1.52
26,N#Cc1c(O)c2c(-c3ccc(-c4ccccc4O)cc3)csc2[nH]c1=O,0.298
27,c1coc(CNc2ncnc3[nH]cnc23)c1 [Kinetin],0.658

row,Compound,total cell number
1,COc1cc(/C=C(\C#N)C(=O)Nc2nnc(C(F)(F)F)s2)ccc1OCc1ccc(C(F)(F)F)cc1C(F)(F)F,-0.657
2,Cc1cc(/C=C/C#N)cc(C)c1Nc1ccnc(Nc2ccc(C#N)cc2)n1 [Rilpivirine],-9.09
3,Oc1ccc(/C=C/c2cc(O)cc(O)c2)cc1 [Resveratrol],-2.54 ± 1
4,CCN(c1nc(N)c(C(=O)NC(=N)N)nc1Cl)C(C)C [5-(N-Ethyl-N-isopropyl)amiloride],-4.19
5,O=c1cc[nH]c(=S)[nH]1 [2-Thiouracil],-0.0444
6,CS(=O)(=O)c1ccc(C(=O)Nc2ccc(Cl)c(-c3ccccn3)c2)c(Cl)c1 [Vismodegib (GDC-0449)],-1.63
7,CNC(=O)Nc1ccc(-c2nc(N3CC4CCC(C3)O4)c3cnn(C4CCC5(CC4)OCCO5)c3n2)cc1,-8.93
8,"COc1ccccc1N1CCN(CCCNc2c(C)c(=O)n(C)c(=O)n2C)CC1 [Urapidil, 5-Methyl-]",-1.49
9,CCCCCCCCCCCCCCCCCCOP(=O)([O-])OC1CC[N+](C)(C)CC1 [Perifosine],-0.796
10,CN(C)CC(c1ccc(O)cc1)C1(O)CCCCC1 (stereo not drawn) [Desvenlafaxine],-0.735
11,CN(C)CC(c1ccc(O)cc1)C1(O)CCCCC1 (stereo not drawn) [Desvenlafaxine Succinate],-3.69
12,Oc1ccccc1O [Pyrocatechol],-10.2
13,"Nc1cc(=O)[nH]c(N)n1 [2,4-Diamino-6-pyrimidinone]",-1.65
14,CC(C)(O)CC[C@@H](O)[C@](C)(O)[C@H]1CC[C@@]2(O)C3=CC(=O)[C@@H]4C[C@@H](O)[C@@H](O)C[C@]4(C)[C@H]3CC[C@]12C [20-Hydroxyecdysone],-0.544
15,CC(S)C(=O)NCC(=O)O (stereo not drawn) [Tiopronin],-2.65
16,C=C(C)[C@@H]1CC=C(C(=O)O)CC1 [(-)-Perillic acid],-1.68
17,CN(C)c1ccc(-c2nc3ncc(Cl)c(N4CCN(CC(=O)Nc5nccs5)CC4)c3[nH]2)cc1,1.85
18,O=C1CCC(N2C(=O)c3ccccc3C2=O)C(=O)N1 (racemic) [(±)-Thalidomide],-2.18
19,O=C1CCC[C@@H]2[C@H]3CCC[N+]4([O-])CCC[C@@H](CN12)[C@@H]34 (stereo partly drawn) [Oxymatrine],-0.222
20,C#Cc1cccc(Nc2ncnc3cc(OC)c(OCCCCCCC(=O)NO)cc23)c1,-18.7
21,COc1cc2c(N3CCN(C(=O)Nc4ccc(OC(C)C)cc4)CC3)ncnc2cc1OCCCN1CCCCC1 [Tandutinib (MLN518)],-10.3
22,COc1cc2c(Nc3ccc(NC(=O)c4ccccc4)cc3)ncnc2cc1OCCCN1CCOCC1,-26.6
23,CCOC(=O)[C@@H](N)Cc1ccc(O)c(O)c1 [L-Dopa ethyl ester],-2.07
24,CO[C@H]1/C=C\C=C(/C)C(=O)NC2=CC(=O)C(NCCN(C)C)=C(C[C@@H](C)C[C@H](OC)[C@H](O)[C@@H](C)/C=C(\C)[C@@H]1OC(N)=O)C2=O [17-DMAG (Alvespimycin) HCl],-26.5
25,COC1=C2C[C@@H](C)C[C@H](OC)[C@H](O)[C@@H](C)/C=C(\C)[C@H](OC(N)=O)[C@@H](OC)/C=C\C=C(/C)C(=O)NC(=CC1=O)C2=O [Geldanamycin],-12.3
26,C=CCNC1=C2C[C@@H](C)C[C@H](OC)[C@H](O)[C@@H](C)/C=C(\C)[C@H](OC(N)=O)[C@@H](OC)/C=C\C=C(/C)C(=O)NC(=CC1=O)C2=O [17-AAG (Tanespimycin)],-25
